# For some of these results: Results with a measured potency or affinity are listed apart.
# How the values were obtained:
# Parameters in all cases: scale not given: direction of the effect not stated beside the values
# [1] = molecular target: Protein translocase subunit SecA (Escherichia coli (strain K12)) (UniProt P10408); experiment: Assay to Identify E. coli SecA ATPase Inhibitors; type: functional; conditions: 30 µM
# [2] = molecular target: T1, Ubiquitin-activating enzyme e1, putative (Leishmania donovani (strain BPK282A1)) (UniProt E9BSI1); experiment: Leishmania donovani Ubiquitin Activating Enzyme (LdE1); type: functional; conditions: 30 µM
# T1 sequence (whole entry): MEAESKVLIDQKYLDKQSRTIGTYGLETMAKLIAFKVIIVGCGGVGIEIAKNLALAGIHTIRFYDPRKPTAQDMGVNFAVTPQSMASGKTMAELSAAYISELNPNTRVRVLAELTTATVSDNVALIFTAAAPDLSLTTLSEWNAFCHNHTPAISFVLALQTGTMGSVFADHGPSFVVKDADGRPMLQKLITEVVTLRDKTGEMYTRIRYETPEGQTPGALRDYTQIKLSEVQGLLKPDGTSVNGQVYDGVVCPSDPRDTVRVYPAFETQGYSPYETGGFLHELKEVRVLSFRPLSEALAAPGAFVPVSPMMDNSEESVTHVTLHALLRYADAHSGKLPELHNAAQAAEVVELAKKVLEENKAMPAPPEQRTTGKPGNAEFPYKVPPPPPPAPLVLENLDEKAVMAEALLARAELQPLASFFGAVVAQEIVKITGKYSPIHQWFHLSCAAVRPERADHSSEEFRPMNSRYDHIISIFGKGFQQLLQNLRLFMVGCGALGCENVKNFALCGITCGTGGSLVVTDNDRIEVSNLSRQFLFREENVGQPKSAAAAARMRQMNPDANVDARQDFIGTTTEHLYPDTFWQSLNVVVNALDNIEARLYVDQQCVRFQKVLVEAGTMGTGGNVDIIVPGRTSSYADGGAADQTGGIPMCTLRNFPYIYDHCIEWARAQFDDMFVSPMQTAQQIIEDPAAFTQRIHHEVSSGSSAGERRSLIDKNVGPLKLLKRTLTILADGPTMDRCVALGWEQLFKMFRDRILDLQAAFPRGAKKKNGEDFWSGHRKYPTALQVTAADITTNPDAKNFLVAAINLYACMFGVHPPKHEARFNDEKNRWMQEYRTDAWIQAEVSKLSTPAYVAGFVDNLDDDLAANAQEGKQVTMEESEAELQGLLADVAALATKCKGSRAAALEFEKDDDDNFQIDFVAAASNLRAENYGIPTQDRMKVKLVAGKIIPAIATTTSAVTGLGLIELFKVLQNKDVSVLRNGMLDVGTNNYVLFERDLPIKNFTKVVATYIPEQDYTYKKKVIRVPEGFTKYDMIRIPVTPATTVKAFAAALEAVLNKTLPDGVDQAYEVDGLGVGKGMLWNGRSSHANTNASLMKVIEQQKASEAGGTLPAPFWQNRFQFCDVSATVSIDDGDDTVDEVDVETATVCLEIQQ
# [3] = molecular target: AMP-activated protein kinase, AMPK (Homo sapiens) (UniProt P54646+O43741+P54619+Q9UGJ0+Q9Y478+Q13131+Q9UGI9); experiment: AMP-dependent Kinase enzyme assay. An in vitro enzyme assay that detects ADP turnover that is directly proportional to AMPK activity. This uses naive AMPK that is activated during the assay with MK-8722; type: functional; conditions: 30 µM
# [4] = molecular target: Sialic acid-binding Ig-like lectin 9 (Homo sapiens) (UniProt Q9Y336); experiment: Hs-Siglec9 ALPHAscreen SOP 20170721; conditions: 10 µM
# Chain of Sialic acid-binding Ig-like lectin 9 (Homo sapiens) (Q9Y336 whole entry): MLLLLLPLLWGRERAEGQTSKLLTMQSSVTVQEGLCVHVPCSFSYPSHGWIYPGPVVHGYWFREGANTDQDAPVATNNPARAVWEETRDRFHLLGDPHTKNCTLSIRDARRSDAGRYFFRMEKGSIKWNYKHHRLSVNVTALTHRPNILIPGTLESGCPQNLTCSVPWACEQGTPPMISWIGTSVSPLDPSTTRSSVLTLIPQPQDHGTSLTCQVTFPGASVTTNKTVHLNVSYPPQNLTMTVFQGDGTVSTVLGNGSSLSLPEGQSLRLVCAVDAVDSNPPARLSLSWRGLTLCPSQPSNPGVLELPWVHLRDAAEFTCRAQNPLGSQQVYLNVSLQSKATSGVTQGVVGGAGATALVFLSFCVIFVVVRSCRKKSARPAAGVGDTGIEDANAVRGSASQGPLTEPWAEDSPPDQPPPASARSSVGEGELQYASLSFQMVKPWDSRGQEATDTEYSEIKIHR
# Trypanosoma cruzi = experiment: Trypanosoma cruzi phosphomannomutase and mannose-1-phosphate guanylyltransferase assay; type: functional; conditions: 10 µM
# [5] = molecular target: T2, Arginase-2, mitochondrial (Homo sapiens) (UniProt P78540); experiment: in vitro enzyme assay to detect the production of urea directly proportional to the activity of Arginase II; type: functional; conditions: 33.3 µM; also: in the data most compounds retested in dose-response had high values
# T2 sequence (whole entry): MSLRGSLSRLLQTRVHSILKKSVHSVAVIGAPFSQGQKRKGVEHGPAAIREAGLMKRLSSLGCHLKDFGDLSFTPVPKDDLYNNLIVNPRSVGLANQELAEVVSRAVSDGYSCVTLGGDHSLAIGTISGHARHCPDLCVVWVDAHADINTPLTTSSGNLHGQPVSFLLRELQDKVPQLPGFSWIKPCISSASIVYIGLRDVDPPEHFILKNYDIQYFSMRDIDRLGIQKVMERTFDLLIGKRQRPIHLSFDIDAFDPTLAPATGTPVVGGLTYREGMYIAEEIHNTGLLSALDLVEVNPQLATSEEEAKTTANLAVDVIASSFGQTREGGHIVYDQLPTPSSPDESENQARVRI
# [6] = molecular target: T3, Proteasome subunit beta (Trypanosoma cruzi) (UniProt O96673); experiment: Trypanosoma cruzi proteasome chymotrypsin-like activity (TcProtChymo) assay.; also: in the data most compounds retested in dose-response had high values; type: functional; conditions: 9.37 µM
# T3 sequence (whole entry): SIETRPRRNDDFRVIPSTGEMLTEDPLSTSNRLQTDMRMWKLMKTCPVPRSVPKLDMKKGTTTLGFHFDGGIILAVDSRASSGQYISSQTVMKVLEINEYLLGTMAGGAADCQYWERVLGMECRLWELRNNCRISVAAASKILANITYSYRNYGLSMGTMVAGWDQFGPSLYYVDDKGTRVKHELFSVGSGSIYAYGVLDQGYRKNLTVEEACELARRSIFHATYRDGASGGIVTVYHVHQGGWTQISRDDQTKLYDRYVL
# Homo sapiens = organism: Homo sapiens; experiment: To identify inhibition of the IFN signalling (Jak-Stat) pathway via expression of an eGFP reporter gene under the control of an IFN-stimulated response element (ISRE) containing MxA promoter.; type: functional; conditions: 30 µM
# [7] = molecular target: T4, Tyrosyl-tRNA synthetase, putative (Trypanosoma cruzi (strain CL Brener)) (UniProt Q4DSP6); experiment: Trypanosoma cruzi tyrosyl tRNA synthetase (TcYRS) _High Tyrosine SOP; type: functional; conditions: 30 µM; also: in the data most compounds retested in dose-response had high values
# T4 sequence (whole entry): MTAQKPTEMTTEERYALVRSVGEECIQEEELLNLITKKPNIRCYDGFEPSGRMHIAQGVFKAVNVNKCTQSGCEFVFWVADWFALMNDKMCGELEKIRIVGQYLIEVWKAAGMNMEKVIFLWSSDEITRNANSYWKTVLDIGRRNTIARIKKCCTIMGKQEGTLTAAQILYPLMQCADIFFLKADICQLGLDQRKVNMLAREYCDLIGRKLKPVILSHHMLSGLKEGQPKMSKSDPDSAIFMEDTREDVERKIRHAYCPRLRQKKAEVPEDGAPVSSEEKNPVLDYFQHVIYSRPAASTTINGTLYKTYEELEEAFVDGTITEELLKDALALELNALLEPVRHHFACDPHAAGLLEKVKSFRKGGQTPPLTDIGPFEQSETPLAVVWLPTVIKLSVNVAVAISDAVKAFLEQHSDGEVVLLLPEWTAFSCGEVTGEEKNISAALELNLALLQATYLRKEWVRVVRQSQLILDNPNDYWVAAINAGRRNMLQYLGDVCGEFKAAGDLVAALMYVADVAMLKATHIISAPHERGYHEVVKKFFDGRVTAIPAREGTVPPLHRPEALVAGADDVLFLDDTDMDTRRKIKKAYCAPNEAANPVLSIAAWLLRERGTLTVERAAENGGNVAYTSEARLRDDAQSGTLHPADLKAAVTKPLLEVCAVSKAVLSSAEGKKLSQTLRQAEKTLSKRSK
# [8] = molecular target: T4, Tyrosyl-tRNA synthetase, putative (Trypanosoma cruzi (strain CL Brener)); experiment: Trypanosoma cruzi tyrosyl tRNA synthetase (TcYRS) SOP; type: functional; conditions: 30 µM
# [9] = molecular target: Chromo domain-containing protein 1 (Saccharomyces cerevisiae (strain ATCC 204508 / S288c) (Baker's yeast)) (UniProt P32657); experiment: ScCHD-1 Enzyme Inhibition Assay; type: functional; conditions: 30 µM; also: in the data most compounds retested in dose-response had high values
# Chain of Chromo domain-containing protein 1 (Saccharomyces cerevisiae (strain ATCC 204508 / S288c) (Baker's yeast)) (P32657 whole entry, the tested form may be a part): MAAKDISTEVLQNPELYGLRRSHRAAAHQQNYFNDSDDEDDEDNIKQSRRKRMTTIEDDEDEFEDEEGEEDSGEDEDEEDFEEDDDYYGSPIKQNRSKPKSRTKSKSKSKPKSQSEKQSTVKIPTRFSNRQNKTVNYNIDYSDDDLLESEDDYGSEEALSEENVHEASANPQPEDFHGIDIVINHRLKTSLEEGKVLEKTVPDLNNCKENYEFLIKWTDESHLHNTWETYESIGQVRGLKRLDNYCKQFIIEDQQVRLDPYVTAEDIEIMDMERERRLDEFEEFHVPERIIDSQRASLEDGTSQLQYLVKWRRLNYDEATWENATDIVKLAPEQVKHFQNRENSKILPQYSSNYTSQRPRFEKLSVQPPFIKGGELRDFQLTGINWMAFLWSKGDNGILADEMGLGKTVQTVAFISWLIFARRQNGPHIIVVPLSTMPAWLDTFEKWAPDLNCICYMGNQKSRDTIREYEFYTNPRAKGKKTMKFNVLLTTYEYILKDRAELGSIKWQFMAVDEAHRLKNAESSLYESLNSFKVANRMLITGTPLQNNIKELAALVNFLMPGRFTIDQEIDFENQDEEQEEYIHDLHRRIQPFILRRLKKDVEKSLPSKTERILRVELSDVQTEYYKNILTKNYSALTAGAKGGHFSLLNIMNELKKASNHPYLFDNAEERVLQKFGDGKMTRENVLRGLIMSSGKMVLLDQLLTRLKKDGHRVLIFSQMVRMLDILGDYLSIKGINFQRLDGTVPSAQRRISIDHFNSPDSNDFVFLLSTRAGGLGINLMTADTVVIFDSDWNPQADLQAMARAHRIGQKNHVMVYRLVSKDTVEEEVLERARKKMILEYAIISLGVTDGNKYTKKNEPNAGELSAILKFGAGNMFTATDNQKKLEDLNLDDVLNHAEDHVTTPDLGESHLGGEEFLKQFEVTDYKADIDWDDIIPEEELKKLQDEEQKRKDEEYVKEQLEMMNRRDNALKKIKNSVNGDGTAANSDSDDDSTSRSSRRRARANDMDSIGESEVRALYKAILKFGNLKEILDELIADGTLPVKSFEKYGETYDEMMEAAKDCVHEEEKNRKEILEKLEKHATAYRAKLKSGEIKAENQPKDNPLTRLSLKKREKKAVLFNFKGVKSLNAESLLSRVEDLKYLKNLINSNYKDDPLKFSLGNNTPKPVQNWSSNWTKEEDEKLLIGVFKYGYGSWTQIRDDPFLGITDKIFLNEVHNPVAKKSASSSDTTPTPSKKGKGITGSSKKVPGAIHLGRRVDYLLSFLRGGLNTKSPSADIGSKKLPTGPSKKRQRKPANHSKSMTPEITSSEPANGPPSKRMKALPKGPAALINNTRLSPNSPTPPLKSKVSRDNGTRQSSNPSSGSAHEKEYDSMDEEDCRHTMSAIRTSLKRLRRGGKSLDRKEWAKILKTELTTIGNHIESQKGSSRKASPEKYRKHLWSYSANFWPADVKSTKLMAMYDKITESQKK
# Chain of Protein translocase subunit SecA (Escherichia coli (strain K12)) (P10408 whole entry): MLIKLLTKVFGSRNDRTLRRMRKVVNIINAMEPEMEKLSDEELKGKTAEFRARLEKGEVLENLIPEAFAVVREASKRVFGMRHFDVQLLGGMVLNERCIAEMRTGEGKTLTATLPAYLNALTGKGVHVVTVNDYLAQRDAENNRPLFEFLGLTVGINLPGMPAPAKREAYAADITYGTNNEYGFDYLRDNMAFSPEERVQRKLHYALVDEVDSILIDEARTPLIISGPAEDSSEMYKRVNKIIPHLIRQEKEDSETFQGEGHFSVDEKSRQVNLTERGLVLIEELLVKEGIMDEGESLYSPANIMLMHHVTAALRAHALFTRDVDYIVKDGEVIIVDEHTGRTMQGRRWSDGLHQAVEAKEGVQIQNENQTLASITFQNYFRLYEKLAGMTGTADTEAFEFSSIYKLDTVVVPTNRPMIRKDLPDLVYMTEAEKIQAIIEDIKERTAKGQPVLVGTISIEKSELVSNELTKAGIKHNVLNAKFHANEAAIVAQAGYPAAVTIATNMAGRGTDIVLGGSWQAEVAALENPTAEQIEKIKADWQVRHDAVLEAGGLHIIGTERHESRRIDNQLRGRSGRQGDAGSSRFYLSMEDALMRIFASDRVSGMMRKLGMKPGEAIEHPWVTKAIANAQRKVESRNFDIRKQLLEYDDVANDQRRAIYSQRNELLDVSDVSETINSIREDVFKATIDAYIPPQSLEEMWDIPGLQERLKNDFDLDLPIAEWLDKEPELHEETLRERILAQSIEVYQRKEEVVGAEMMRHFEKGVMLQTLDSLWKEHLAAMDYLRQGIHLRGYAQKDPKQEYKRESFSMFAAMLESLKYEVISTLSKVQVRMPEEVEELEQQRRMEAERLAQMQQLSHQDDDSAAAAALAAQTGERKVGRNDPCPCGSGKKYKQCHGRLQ
SMILES,Percent Effect [1],Percent Effect [2],Percent Effect [3],Percent Effect [4],Percent Effect (Trypanosoma cruzi),Percent Effect [5],Percent Effect [6],Percent Effect (Homo sapiens),Percent Effect [7],Percent Effect [8],Percent Effect [9]
O=C(C1CCOCC1)N1C[C@@H]2[C@@H](C1)OCC(=O)N2CC1CC1,-1.53%,-192%,0.601%,-6.86%,-19.1%,0.319%,19.2%,-0.484%,-222%,-451%,-3.21%
OC(CN1CCCCCCC1)c1ccc(F)cc1 (stereo unspecified),0.984%,10.5%,-3.76%,-5.28%,7.33%,-1.15%,15.4%,11.7%,7.35%,19.5%,-11.6%
CC(=O)N1CCC(Cc2cnc(-c3c(C)n[nH]c3C)cn2)C1 (stereo unspecified),-5.08%,0%,10%,-2.02%,1.97%,0.233%,4.67%,-10.8%,3.19%,1.28%,0.0811%
COCCN1CCC(CNC(=O)C2(c3cc(C)cc(C)c3)CCC2)C1 (stereo unspecified),-8.07%,0%,-6.3%,-4.59%,-1.77%,2.88%,-4.82%,-6.37%,2.46%,1.24%,2.35%
O=C(NCCN1CCCCC1)c1nc2ccccc2c(=O)[nH]1,4.74%,9.33%,-7.18%,-5.32%,-8.05%,-13.6%,13.7%,-0.00779%,0%,10.3%,-9.94%
CC(O)CN1CCN(C(=O)c2ccc(N(C)C)nc2)CC1 (stereo unspecified),-1.4%,33.8%,-9.23%,0.151%,4.68%,0%,11%,8.66%,7.77%,9.76%,-4.89%
Cc1cc(C(=O)NCc2ccnc(N(C)C)c2)c(C)o1,-4.79%,23.4%,-3.99%,-6.37%,-5.24%,-1.42%,8.62%,-12%,4.85%,12.2%,-10.6%
CCC(C)[C@H](NC(=O)c1cc(Br)ccc1-n1cnnn1)C(=O)OC (stereo partly specified),-3%,-1.33%,-6.14%,-6.61%,-2.36%,-11.1%,2.03%,-0.401%,-19.1%,-17.9%,0.0287%
COc1cccc(S(=O)(=O)NC2CNC(=O)C2)c1 (stereo unspecified),-6%,2.74%,3.51%,9.97%,6.66%,-1.36%,2.31%,-0.016%,4.3%,12.5%,-5.21%
CC(NC(=O)COc1ccc(F)cc1)c1nnc2n1CCCCC2 (stereo unspecified),-3.7%,16.2%,-13.2%,13.2%,5.19%,-8.02%,0.36%,0.906%,4.43%,18.5%,-14.6%
O=C(c1cccc(Cl)c1)N1CCCn2c(CN3CCCCC3)nnc2C1,-9.25%,8%,-3.61%,1.72%,-6.3%,-2.1%,0.441%,10.4%,4.25%,3.85%,-2.51%
